Hits are enriched below; roughly 3.6% of the tested compounds scored in any of these assays.
hDAT+cocaine: modulates human dopamine transporter uptake under cocaine | Q01959 | LLC-PK1 hDAT cells, [14C]-dopamine uptake with cocaine IC80; actives deviate in either direction | B-score at 10 µM | actives 1.3% (n = 110,000) | AID 449768;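 active = Z score or B-score, a plate-position-corrected score, falls beyond the plate's 99.7% confidence bounds, in either direction; inactive = both scores lie inside the 99.7% bounds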
Target sequence (Q01959 whole entry, looked up): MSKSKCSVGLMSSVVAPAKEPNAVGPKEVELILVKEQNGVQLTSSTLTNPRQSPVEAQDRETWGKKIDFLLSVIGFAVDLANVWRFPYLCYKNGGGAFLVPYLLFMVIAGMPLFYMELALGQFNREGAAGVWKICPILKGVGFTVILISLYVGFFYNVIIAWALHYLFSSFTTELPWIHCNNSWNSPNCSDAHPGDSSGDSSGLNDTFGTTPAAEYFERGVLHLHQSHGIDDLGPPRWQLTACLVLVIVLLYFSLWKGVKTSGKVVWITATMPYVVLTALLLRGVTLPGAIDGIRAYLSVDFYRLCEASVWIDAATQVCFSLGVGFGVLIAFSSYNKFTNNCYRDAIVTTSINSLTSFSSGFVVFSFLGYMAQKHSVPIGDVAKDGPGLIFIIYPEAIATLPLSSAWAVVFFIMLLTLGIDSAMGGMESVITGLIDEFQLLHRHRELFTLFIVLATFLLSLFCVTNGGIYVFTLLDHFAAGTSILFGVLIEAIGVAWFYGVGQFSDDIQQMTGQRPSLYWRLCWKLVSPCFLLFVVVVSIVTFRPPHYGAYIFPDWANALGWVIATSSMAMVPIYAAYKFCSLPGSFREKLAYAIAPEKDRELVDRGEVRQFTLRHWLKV
WT yeast gro inh: growth inhibition of WT yeast, mitochondrial fusion screen. mitochondrial fusion phenotypic screen, WT strain. inhibition, % at 10 µM. actives 2.1% (n = 190,000); in the data active = inhibition above about 58%; tested in S. cerevisiae
bCat KO growth: beta-catenin-lacking colon tumor cell growth suppression | HCT116 beta-catenin knockout viability, CellTiter-Glo, 60 h; active compounds read low | viability, % at 10 µM | actives 1.5% (n = 140,000);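 active = viability at or under a set limit, the compound median less 4 SD, cut at about 6% in these data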
PTEN del growth: growth suppressors of cells with PTEN tumor suppressor deletion | HCT116 PTEN-null viability, CellTiter-Glo, 60 h; active compounds read low | viability, % at 10 µM | actives 1.2% (n = 140,000);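 active = viability at or below a set limit, 4 SD under the median of all tested compounds, cut at about 3.7% in these data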;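 also: PTEN knockout HCT116 line with beta catenin targeted HCT116 as companion control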
Hits are given with their value; - = inactive; . = no result shown.

SMILES | hDAT+cocaine | WT yeast gro inh | bCat KO growth | PTEN del growth
CC(=O)/C(=N\Nc1ccc(C)cc1)Sc1nncn1C | . | - | - | -
Cc1sc2ncnc(NCC3COc4ccccc4O3)c2c1C (centres undefined) | . | - | - | -
O=C1/C(=C/c2cccc([N+](=O)[O-])c2)CCc2ccccc21 | . | - | 3.2 | 2.0
COCCNC(=S)N1CCc2cc(OC)c(OC)cc2C1COc1ccc(C(C)C)cc1 (centres undefined) | . | - | - | -
CCCCNC(=O)C1CCN(S(=O)(=O)c2cnc[nH]2)CC1 | - | 71 | - | -
CCc1nc2ccccc2c2nc3ccccc3n12 | - | - | - | -
COc1cc(/C=C(/C#N)c2nc3ccccc3[nH]2)ccc1OCC(=O)Nc1ccccc1C | - | - | - | -
COC(=O)C1=C[C@@H](C(=O)OC)[C@@H]2C3=C(C(=O)[C@]2(CC(C)C)NC(=O)c2ccccc2)[C@H](C)n2c(=O)n(-c4ccccc4)c(=O)n2[C@@H]3C1 | -2.5 | . | . | .
Cc1ccc(N=Cc2cccc(O)c2O)c(C)c1 | - | . | 1.9 | 2.0
Fc1ccccc1NC(=S)Nc1cccc2cnccc12 | . | - | . | .
CSc1ccc(C(=O)C2CCCN(C(=O)Cc3nonc3C)C2)cc1 (centres undefined) | . | - | . | .
COc1ccc(Cl)cc1N(C(=O)Nc1cccc(Cl)c1)C1=NCC(C)S1 (centres undefined) | . | - | - | -
Cc1cc(C)nc(NC(=O)/C=C/c2ccc(Cl)cc2Cl)c1 | . | 74.2 | - | -
CC(C)CNS(=O)(=O)c1ccc(S(=O)(=O)N2CCCN(Cc3ccccc3)C2)cc1 | - | 83 | - | -
Cc1cc(C)cc(NC(=S)NC2CC3CCC(C2)N3Cc2ccco2)c1 (centres undefined) | . | 79 | - | -
O=C(COC(=O)Cc1c(Cl)cccc1Cl)Nc1ccc(OC(F)(F)F)cc1 | . | - | - | -
C/C=C/c1ccc(OCCOc2cccc3cccnc23)c(OC)c1 | . | - | - | -
CCOC(=O)c1ccc(N=c2sc(C(=O)OC)cc(=O)n2Cc2ccco2)cc1 | - | - | 2.2 | 2.2
COC(=O)CNC(c1ccccc1)c1cc(C)ccc1NC(=O)c1cccc(Cl)c1 (centres undefined) | . | 71 | - | -
O=C(Cn1c(/C=C/c2ccccc2)nc2ccccc21)Nc1ccc(F)cc1 | . | 68 | - | -
Cc1csc(NC(=O)c2c(O)c3c(n(CC(C)C)c2=O)CCCC3)n1 | - | 63.2 | - | -
C=CCN1N=C(c2ccc(NC(=O)c3ccccc3)cc2)CSC1=O | . | - | . | .
CCO[C@H]1OC(C(=O)NCc2nc3ccccc3[nH]2)=C[C@@H](c2ccccc2)[C@@H]1CCCO | - | - | . | .
COC(=O)C1=C(C)NC2=C(C1c1ccc(O)cc1)S(=O)(=O)c1ccccc12 (centres undefined) | - | - | - | -
COC(=O)CNC(=O)c1cc(-c2ccncc2)nc2c(C)c(Cl)ccc12 | . | - | . | .
SMILES | hDAT+cocaine | WT yeast gro inh | bCat KO growth | PTEN del growth
COc1ccccc1N1CCN(C(=O)c2ccoc2C)CC1 | - | - | - | -
O=S(=O)(Cc1ccccc1)Cc1cnc(Cl)s1 | . | - | . | .
CCN(CC)C(=O)CSc1nc(-c2cccs2)cc(-c2cccs2)c1C#N | - | - | - | -
CC(=O)c1c(C)[nH]c(C(=O)NCc2ccco2)c1C | . | - | . | .
S=C(Nc1ccc(Cl)cc1Cl)Nc1ccccc1Oc1ccccc1 | - | - | - | -
CC(=O)Nc1ccc(NC(=O)C2CCCN2/C=C/C(=O)C(F)(F)F)cc1 (centres undefined) | . | - | . | .
CCCCC(O)(C(NC=O)C(=O)OC)C(F)(F)F (centres undefined) | -8.6 | - | - | -
Cc1cc(C)nc(NC(=O)/C=C/c2ccccc2Cl)c1 | . | 63.8 | - | -
Cc1ccc(-n2cc(CN(C)Cc3ncc[nH]3)c(-c3cccc(C)c3)n2)cc1 | . | 59 | . | .
Cc1cc(C)cc(NC(=O)CSc2nc(N)c(NC(=O)c3cccs3)c(=O)[nH]2)c1 | - | - | - | -
OC1(c2cccc(C(F)(F)F)c2)CCN(c2ncnc3c2[nH]c2ccccc23)CC1 | . | 85 | 1.2 | 1.3
O=C(NC(NNc1ccc([N+](=O)[O-])cc1)(C(F)(F)F)C(F)(F)F)c1ccccc1Cl | - | - | - | -
Cc1c(NC(=O)C(C)N2C(=O)C3CCCCC3C2=O)c(=O)n(-c2ccccc2)n1C (centres undefined) | . | - | . | .
COc1ccc(N2CCN(C(=O)CCNS(=O)(=O)c3cccs3)CC2)cc1 | 11.1 | - | - | -
CC(C)(C)c1ccc(/C=N/NC(=S)NCc2ccccc2)cc1 | . | - | - | -
CC(C)C(=O)NC(c1ccc([N+](=O)[O-])cc1)c1c(O)ccc2ccccc12 (centres undefined) | - | - | 2.0 | 1.8
COc1ccc(S(=O)(=O)NNC(=O)c2cc3ccccc3o2)cc1 | . | - | - | -
Cc1ccc(N(CCC(=O)O)S(=O)(=O)c2ccccc2)cc1 | . | - | - | -
CCN(Cc1ccccc1)c1ccc(/C=N/NC(=S)NC(C)C)cc1 | . | 69 | - | -
CCOC(=O)CSc1nc2c(sc(=S)n2-c2ccccc2OC)c(=O)n1Cc1ccco1 | -4.3 | - | - | -
N#Cc1ccccc1Sc1ccccc1C(=O)OCC(N)=O | . | - | . | .
Nc1nc(CSc2nc3ccccc3s2)nc(Nc2ccccc2)n1 | . | - | - | -
CCOc1ccc(NC(=S)Nc2ccc(OCc3ccccc3)cc2)cc1 | . | - | - | -
Cc1cc(C)nc(NC(=O)c2ccc(COc3ccccc3Cl)cc2)c1 | . | 65.2 | . | .
C=CCOc1ccc2ccccc2c1CNCCCN1CCOCC1 | . | 64 | - | -
SMILES | hDAT+cocaine | WT yeast gro inh | bCat KO growth | PTEN del growth
CC(=O)c1ccc(NC(=O)C2Cc3ccccc3CN2C(=O)c2ccccc2)cc1 (centres undefined) | . | - | - | -
CC(NC(=O)Cn1c(=O)[nH]c2ccsc2c1=O)C12CC3CC(CC(C3)C1)C2 (centres undefined) | - | - | - | -
CCCSc1nc(NCc2ccco2)c2c3c(sc2n1)COC(C)(C)C3 | - | 70 | - | -
CC(=O)Nc1ccc(N=Nc2ccc(O)cc2)cc1 | . | - | - | -
CCC(C)N(C(=O)COc1ccc(NC(C)=O)cc1)C1CCS(=O)(=O)C1 (centres undefined) | . | - | . | .
CC(=O)NS(=O)(=O)c1ccc(NC(=S)NC(=O)Cc2ccccc2)cc1 | . | - | . | .
O=C(NCCCN1CCOCC1)C(=O)N/N=C/c1c2ccccc2cc2ccccc12 | . | - | 1.6 | 2.2
C=CCC(NCc1ccco1)c1ccc(OC)c(OC)c1 (centres undefined) | -7.5 | . | - | -
Cc1ccc(S(=O)(=O)NC(=O)c2ccc(-c3ccc(-c4ccccc4)cc3)o2)c(C)c1 | -2.2 | - | - | -
CC(C)(C)c1ccccc1OCCCCCn1ccnc1 | . | - | . | .
COc1cccc(NC(=S)NCCN2CCOCC2)c1 | . | - | - | -
CC(Oc1ccc(C(=O)NCCc2ccccc2)cc1)C(=O)O (centres undefined) | - | - | - | -
CC1CN(CC(O)COCc2ccc3c(c2)OCO3)CC(C)O1 (centres undefined) | . | - | . | .
Cc1cc(C)n(CC(O)Cn2c3ccc(Br)cc3c3cc(Br)ccc32)c(=O)n1 (centres undefined) | - | 91.3 | - | -
CC(C)Cn1c(N)c(C(=O)NCC2CCCO2)c2nc3ccccc3nc21 (centres undefined) | - | 59.8 | - | -
COc1cc(/C=C(\C#N)c2ccccn2)ccc1OCC(=O)Nc1ccc(Br)cc1 | . | - | 5.4 | -
O=C(COC(=O)CC(c1ccccc1)c1ccccc1)Nc1ccc(F)c(F)c1 | . | 59 | . | .
COc1cccc(N2CCN(c3ncnc4c3[nH]c3ccc(F)cc34)CC2C)c1 (centres undefined) | - | 79 | 2.0 | 1.6
CCOP(=O)(OCC)C(Nc1cccc(C(F)(F)F)c1)c1ccc(Br)cc1 (centres undefined) | . | 80 | - | -
COC(=O)C1=C[C@@H](C(=O)OC)[C@@H]2C3=C(C(=O)[C@@]2(C)NC(=O)c2ccccc2)[C@H](c2ccccc2)n2c(=O)n(-c4ccccc4)c(=O)n2[C@@H]3C1 | - | . | . | .

Screening results from PubChem.
